Measurements reported in PubChem BioAssay AID1159580 (chemical genetic matrix, 2015).
Values joined by “and” are separate entries in the source; they are usually repeats but may differ in a detail not shown here. Identical values can stand only once. Among all 5,500 compounds or so, about 2,000 (36%) were called active. Another 18% or so got no clear call; they are omitted. Rule as the data show it: active = normalized growth mostly below about 0.91 (no sharp cut-off); inconclusive = no clear call, values can overlap the other calls; inactive = mostly above about 0.92. This is one part of the list.

Assay: chemical genetic growth profiling, strain panel (AID 1159580);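 also: tested at 20 µM; growth read once vehicle control cultures reached saturation at 30 °C; 1 = growth at the plate median or of vehicle wells; lower values mean less growth of the strain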
Conditions: S. cerevisiae deletion strains, growth OD

Measured: normalized growth

COc1c(O)cc2c(-c3ccccc3)cc(=O)oc2c1OC
inactive: locus YAL021C, strain ccr4, hits give low values 0.994 | locus YAL026C, strain drs2, hits give low values 1.01 | locus YAL030W, strain snc1, hits give low values 0.992 | locus YBL061C, strain skt5, hits give low values 1.01 | locus YBR009C, strain hhf1, hits give low values 0.994 | locus YBR021W, strain FUR4, hits give low values 0.982 | locus YBR023C, strain chs3, hits give low values 0.994 | locus YBR171W, strain sec66, hits give low values 1.01 | locus YBR229C, strain ROT2, hits give low values 0.995 | locus YBR231C, strain swc5, hits give low values 1 | locus YBR279W, strain paf1, hits give low values 0.995 | locus YCL011C, strain gbp2, hits give low values 0.995 | locus YCL016C, strain dcc1, hits give low values 0.993 | locus YCL029C, strain bik1, hits give low values 0.964 | locus YCL061C, strain MRC1, hits give low values 0.994 | locus YCL069W, strain vba3, hits give low values 1.01 | locus YCR088W, strain abp1, hits give low values 0.995 | locus YDL005C, strain med2, hits give low values 0.99 | locus YDL035C, strain GPR1, hits give low values 1.05 | locus YDL040C, strain nat1, hits give low values 0.997 | locus YDL074C, strain BRE1, hits give low values 1.01 | locus YDL101C, strain DUN1, hits give low values 0.99 | locus YDL134C, strain PPH21, hits give low values 1.03 | locus YDL185W, strain tfp1, hits give low values 0.95 | locus YDL192W, strain arf1, hits give low values 0.988 | locus YDR001C, strain nth1, hits give low values 0.987 | locus YDR069C, strain doa4, hits give low values 1.02 | locus YDR101C, strain arx1, hits give low values 1.01 | locus YDR137W, strain rgp1, hits give low values 0.889 | locus YDR159W, strain sac3, hits give low values 0.999 | locus YDR162C, strain NBP2, hits give low values 1.01 | locus YDR195W, strain ref2 0.989 | locus YDR297W, strain sur2, hits give low values 1.02 | locus YDR318W, strain mcm21, hits give low values 0.973 | locus YDR334W, strain swr1, hits give low values 1 | locus YDR335W, strain msn5, hits give low values 0.995 | locus YDR388W, hits give low values 0.984 | locus YDR392W, strain spt3, hits give low values 0.848 | locus YDR502C, strain sam2, hits give low values 0.955 | locus YEL003W, strain gim4, hits give low values 1.02 | locus YEL037C, strain rad23, hits give low values 1 | locus YEL061C, strain CIN8 (second series), hits give low values 0.995 | locus YER015W, strain faa2, hits give low values 0.997 | locus YER016W, strain bim1, hits give low values 1 | locus YER110C, hits give low values 0.968 | locus YER111C, strain swi4, hits give low values 0.997 | locus YER155C, strain BEM2 (second series), hits give low values 1.02 | locus YER155C, strain BEM2, hits give low values 0.989 | locus YER167W, strain BCK2, hits give low values 0.988 | locus YFR010W, strain ubp6, hits give low values 1.02 | locus YGL078C, strain dbp3, hits give low values 1 | locus YGL086W, strain mad1, hits give low values 0.996 | locus YGL167C, strain pmr1, hits give low values 0.971 | locus YGL173C, strain kem1, hits give low values 1.01 | locus YGL227W, strain vid30, hits give low values 0.996 | locus YGL240W, strain doc1, hits give low values 1.02 | locus YGL248W, strain PDE1, hits give low values 1.02 | locus YGL253W, strain hxk2, hits give low values 1.02 | locus YGR135W, strain pre9, hits give low values 0.954 | locus YGR252W, strain gcn5, hits give low values 1.06 | locus YHR013C, strain ard1, hits give low values 0.978 | locus YHR027C, strain rpn1, hits give low values 0.987 | locus YHR030C, strain SLT2, hits give low values 0.993 and 1.06 | locus YHR079C, strain IRE1 (second series), hits give low values 0.959 | locus YHR079C, strain IRE1, hits give low values 1.05 | locus YHR094C, strain hxt1, hits give low values 0.983 | locus YHR129C, strain ARP1, hits give low values 1.01 | locus YHR142W, strain chs7, hits give low values 0.965 | locus YHR200W, strain rpn10, hits give low values 0.986 | locus YIL066C, strain RNR3, hits give low values 1 | locus YIL073C, strain SPO22, hits give low values 0.905 | locus YIL125W, strain kgd1, hits give low values 0.992 | locus YIR030C, strain dcg1, hits give low values 0.957 | locus YJL092W, strain hpr5, hits give low values 0.991 | locus YJL095W, strain BCK1 (second series), hits give low values 0.999 | locus YJL095W, strain BCK1, hits give low values 1.11 and 1.04 | locus YJL115W, strain asf1, hits give low values 0.995 | locus YJL129C, strain trk1, hits give low values 0.948 | locus YJL134W, strain LCB3, hits give low values 0.993 | locus YJL154C, strain vps35, hits give low values 0.985 | locus YJL164C, strain tpk1, hits give low values 0.974 | locus YJL166W, strain qcr8, hits give low values 0.999 | locus YJL168C, strain set2, hits give low values 0.965 | locus YJL187C, strain SWE1 (second series), hits give low values 1 | locus YJL187C, strain SWE1, hits give low values 0.989 | locus YJR043C, strain POL32, hits give low values 1.04 | locus YJR066W, strain TOR1, hits give low values 0.984 | locus YKL009W, strain mrt4, hits give low values 0.996 | locus YKL068W, hits give low values 0.985 | locus YKL085W, strain MDH1 (second series), hits give low values 0.973 | locus YKL085W, strain MDH1, hits give low values 0.973 | locus YKL160W, strain elf1, hits give low values 0.983 | locus YKL190W, strain CNB1, hits give low values 0.99 | locus YKR001C, strain vps1, hits give low values 0.946 | locus YKR026C, strain gcn3, hits give low values 1 | locus YKR091W, strain srl3, hits give low values 0.995 | locus YLL001W, strain dnm1, hits give low values 0.962 | locus YLL026W, hits give low values 1 | locus YLL041C, strain sdh2, hits give low values 0.998 | locus YLR027C, strain aat2, hits give low values 1 | locus YLR039C, strain RIC1, hits give low values 0.979 | locus YLR058C, strain SHM2, hits give low values 1.01 | locus YLR102C, strain apc9, hits give low values 0.983 | locus YLR113W, strain HOG1, hits give low values 1.03 | locus YLR221C, strain rsa3, hits give low values 1.04 | locus YLR258W, strain gsy2, hits give low values 1.01 | locus YLR262C, strain YPT6 (second series), hits give low values 0.878 | locus YLR268W, strain sec22, hits give low values 0.975 | locus YLR320W, strain mms22, hits give low values 1.02 | locus YLR330W, strain CHS5, hits give low values 0.985 | locus YLR342W, strain FKS1, hits give low values 1 | locus YLR357W, strain rsc2, hits give low values 0.95 | locus YLR370C, strain arc18, hits give low values 0.99 | locus YLR371W, strain rom2, hits give low values 0.97 | locus YLR384C, strain iki3, hits give low values 0.988 | locus YLR418C, strain cdc73, hits give low values 0.948 | locus YML016C, strain PPZ1, hits give low values 1 | locus YML032C, strain rad52, hits give low values 0.995 | locus YML120C, strain ndi1, hits give low values 0.966 | locus YML124C, strain tub3, hits give low values 0.971 | locus YMR058W, strain fet3, hits give low values 1.01 | locus YMR078C, strain ctf18, hits give low values 0.961 | locus YMR125W, strain sto1, hits give low values 0.973 | locus YMR129W, hits give low values 0.995 | locus YMR205C, strain PFK2, hits give low values 0.936 | locus YMR223W, strain ubp8, hits give low values 0.978 | locus YMR231W, strain pep5, hits give low values 0.995 | locus YMR263W, strain SAP30, hits give low values 0.989 | locus YNL067W, strain RPL9B, hits give low values 1.01 | locus YNL071W, strain lat1, hits give low values 0.993 | locus YNL128W, strain TEP1, hits give low values 1 | locus YNL153C, strain GIM3, hits give low values 1 | locus YNL183C, strain NPR1, hits give low values 0.994 | locus YNL209W, strain ssb2, hits give low values 0.991 | locus YNL233W, strain BNI4, hits give low values 1.01 | locus YNL248C, strain rpa49, hits give low values 1.03 | locus YNL250W, strain rad50, hits give low values 0.915 | locus YNL271C, strain bni1, hits give low values 0.973 | locus YNL298W, strain CLA4, hits give low values 1.01 | locus YNL307C, strain MCK1, hits give low values 0.95 | locus YNL322C, strain KRE1 (second series), hits give low values 0.982 | locus YNR049C, strain mso1, hits give low values 1.01 | locus YNR052C, strain pop2, hits give low values 0.99 | locus YOL012C, strain htz1 1.04 | locus YOL147C, strain pex11, hits give low values 0.968 | locus YOR001W, strain rrp6, hits give low values 1.02 | locus YOR061W, strain CKA2, hits give low values 1 | locus YOR069W, strain VPS5, hits give low values 0.994 | locus YOR070C, strain gyp1, hits give low values 0.999 | locus YOR080W, strain dia2, hits give low values 1.02 | locus YOR083W, strain WHI5, hits give low values 0.984 | locus YOR106W, strain vam3, hits give low values 0.967 | locus YOR136W, strain idh2, hits give low values 0.977 | locus YOR144C, strain elg1, hits give low values 0.989 | locus YOR184W, strain ser1, hits give low values 1.03 | locus YOR231W, strain MKK1, hits give low values 1.06 | locus YOR265W, strain rbl2, hits give low values 0.987 | locus YOR270C, strain vph1, hits give low values 1.01 | locus YOR290C, strain snf2, hits give low values 0.967 | locus YOR316C, strain cot1, hits give low values 0.962 | locus YPL051W, strain arl3, hits give low values 1.02 | locus YPL055C, strain LGE1, hits give low values 1.06 | locus YPL078C, strain atp4, hits give low values 0.969 | locus YPL106C, strain sse1, hits give low values 0.983 | locus YPL240C, strain hsp82, hits give low values 1 | locus YPL256C, strain CLN2, hits give low values 1.02 | locus YPR119W, strain clb2, hits give low values 0.947 | locus YPR141C, strain kar3, hits give low values 0.968 | locus YPR163C, strain tif3, hits give low values 0.98 | locus YPR167C, strain met16, hits give low values 0.968 | strain wtn01, hits give low values 0.991
active: locus YMR307W, strain GAS1, hits give low values 1.67 [resistant]
